{"source": "PubChem BioAssay (EPA / NIEHS)", "note": "Calls of active or inactive are those of the source. How the source made its calls: active means hit-call score of the fitted dose curve at least 0.9, where 1 is the maximum; inactive means score below 0.9."}
{"experiment": "CCTE_Shafer_MEA_acute_cross_correlation_area: CCTE's Neural Acute Assay for Area of Cross Correlation, Shafer Lab (AID 2284024);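 further: curves fitted for loss of cross-correlation area so actives lower synchrony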", "description": "CCTE_Shafer_MEA_acute assay is conducted using Axion Biosystems 48 well microelectrode array (MEA) plates and Maestro recording system. Each well of the MEA plate contains a grid of 16 microelectrodes embedded in the culture surface. Electrically active cells, such as neurons, can be cultured over the electrodes, and electrical activity in these cells can be recorded extracellularly. The spontaneous firing of neurons is captured from each electrode on a microsecond timescale providing both temporally and spatially precise data. […] The CCTE_Shafer_MEA_acute assay uses primary cultures of rat cortical neurons. As these cultures mature over time, neural networks develop functional activity and form cohesive networks in which electrical activity can be highly coordinated. Baseline 40-minute recordings are made on days post-plating 13 or 15, followed by a secondary 40-minute recording after chemical exposure.CCTE_Shafer_MEA_acute_cross_correlation_area is a component of the CCTE_Shafer_MEA_acute assay. It measures the area under the well-wide pooled inter-electrode cross-correlation of action potential firing (not normalized to auto-correlations) within a window centered around 0 for the phase lag during a recording in a microelectrode array (MEA) using Axion Biosystems Maestro 768 channel amplifier with the AxIS adaptive spike detector. The recordings before and after chemical treatment are used to calculate a percent change in the cross correlation area in each well.Data from the assay component CCTE_Shafer_MEA_acute_cross_correlation_area was analyzed into 1 assay endpoint. This assay endpoint, CCTE_Shafer_MEA_acute_cross_correlation_area, was analyzed in the negative analysis fitting direction relative to DMSO as the negative control and baseline of activity. Using a type of functional reporter, gain or loss-of-signal activity can be used to understand electrical activity.\nSpontaneous activity in the cortical cultures was recorded using an Axion Biosystems Maestro 768 channel amplifier and Axion Integrated Studios (AxIS) v1.8 (or later) software. The amplifier recorded from all channels simultaneously (gain = 1200 x; sampling rate = 12.5 kHz/channel): raw signals were filtered with a Butterworth band-pass filter (300-5000 Hz), which filters out slower local field potentials leaving only fast potentials, i.e., \"spikes\", arising from extracellular currents associated with action potentials (Pine 2006; Wheeler and Nam 2011). On-line spike detection of filtered signals was conducted with the AxIS adaptive spike detector, using a threshold of 8x the root mean squared (rms) noise on each channel. Any electrodes with rms noise levels greater than 5 uV were grounded (e.g., no data were recorded). Once grounded, an electrode was grounded for the duration of the experiment. All recordings were conducted at 37 C. Wells were deemed usable if on the day of the exposure >/= 10 electrodes were active (defined as >/= 5 spikes/min). On DIV 13 or 15, a minimum of three wells from one cortical culture preparation were treated with each compound (0.03-40 uM). Prior to recording baseline activity, each mwMEA plate was placed in the Maestro at 37 C and allowed to sit for 20 min while firing rates stabilized. Baseline activity (40 min) was recorded before the addition of each compound. An additional 40 min of spontaneous activity was recorded in the presence of each compound. Changes in network parameters relative to baseline were assessed following compound treatment."}
{"compound": "NC(N)=Nc1nc(CSCCC(N)=NS(N)(=O)=O)cs1", "outcome": "inactive"}
{"compound": "CC1(C)S[C@@H]2[C@H](NC(=O)[C@H](N)c3ccccc3)C(=O)N2[C@H]1C(=O)O", "outcome": "inactive"}
{"compound": "COc1cc(CNC(=O)CCCC/C=C/C(C)C)ccc1O", "outcome": "inactive"}
{"compound": "CC(C)C1OCCN1CCOC(=O)NCCCCCCNC(=O)OCCN1CCOC1C(C)C", "note": "(stereo unspecified)", "outcome": "inactive"}
{"compound": "Cc1c(C(N)=O)cc([N+](=O)[O-])cc1[N+](=O)[O-]", "outcome": "inactive"}
{"compound": "C1CN(CCOCCN2CCOCC2)CCO1", "outcome": "inactive"}
{"compound": "COc1ccccc1Oc1c(NS(=O)(=O)c2ccc(C(C)(C)C)cc2)nc(-c2ncccn2)nc1OCCO", "outcome": "inactive"}
{"compound": "CN(C)C(=O)C(CCN1CCC(O)(c2ccc(Cl)cc2)CC1)(c1ccccc1)c1ccccc1", "outcome": "inactive"}
{"compound": "CC[N+](CC)(CC(=O)Nc1c(C)cccc1C)Cc1ccccc1", "note": "(tested in a mixture with another compound)", "outcome": "inactive"}
{"compound": "CC1(C)S[C@@H]2[C@H](NC(=O)[C@H](N)c3ccc(O)cc3)C(=O)N2[C@H]1C(=O)O", "outcome": "inactive"}
{"compound": "CN(C)Cc1cc(C(C)(C)C)c(O)c(C(C)(C)C)c1", "outcome": "inactive"}
{"compound": "CCC[Si](OC(C)=O)(OC(C)=O)OC(C)=O", "AC50": "0.072 µM (active)"}
{"compound": "O=[N+]([O-])c1cc(S(=O)(=O)Nc2ccccc2)ccc1Nc1ccccc1", "outcome": "inactive"}
{"compound": "CNCCC(Oc1ccc(C(F)(F)F)cc1)c1ccccc1", "note": "(stereo unspecified)", "outcome": "inactive"}
{"compound": "COc1ccc(C(=O)c2ccccc2O)c(O)c1", "AC50": "0.0203 µM (active)"}
{"compound": "CN(C)CCC(c1ccc(Cl)cc1)c1ccccn1", "note": "(stereo unspecified)", "outcome": "inactive"}
